# Experimental data published in paper PMC7862700, “An all-to-all approach to the identification of sequence-specific readers for epigenetic DNA modifications on cytosine”.
# Columns and labels:
# Assay in all cases: DAPPL (digital affinity profiling via proximity ligation, sequencing); 10 mM Tris-HCl pH 7.5, 50 mM NaCl, 1 mM DTT, 4% glycerol, room temperature, 30 min; GST-TFs on glutathione beads, 16-mer random dsDNA library, 0.1% formaldehyde crosslink after washing; high values mean tight binding
# FEV = molecular target: T1, FEV (Homo sapiens, UniProt Q99581 1-238); settings: protein: recombinant; tags: N-terminal GST; dsDNA, one strand shown
# T1 sequence: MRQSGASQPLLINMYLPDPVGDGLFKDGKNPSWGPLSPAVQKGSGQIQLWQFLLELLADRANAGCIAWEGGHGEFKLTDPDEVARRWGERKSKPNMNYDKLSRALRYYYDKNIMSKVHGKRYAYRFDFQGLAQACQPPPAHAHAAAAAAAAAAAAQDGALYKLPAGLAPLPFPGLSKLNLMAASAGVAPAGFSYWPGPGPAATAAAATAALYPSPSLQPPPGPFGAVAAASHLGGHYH
# Procedure, shortened: (§1)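 The binding signal reported is, for every hexamer, its read frequency for a factor over its read frequency for the tag-only sample. Reads came from pools of yeast-expressed, GST-fused human transcription factors on glutathione beads, barcoded with DNA and mixed with that sample, which were incubated with 200 nmole of a random double-stranded 16-mer DNA library in Tris/NaCl/DTT/glycerol buffer at room temperature for 30 min. After washing, the pools were crosslinked with 0.1% formaldehyde, proximity-ligated with BsaI/T4 ligase for 1 h at 37 °C, PCR-amplified and sequenced on an Illumina NextSeq500.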
# ETV5 = ETV5 (Homo sapiens, UniProt P41161 1-510); settings: protein: recombinant; tags: N-terminal GST; dsDNA, one strand shown
# ETV5, sequence (P41161 whole entry): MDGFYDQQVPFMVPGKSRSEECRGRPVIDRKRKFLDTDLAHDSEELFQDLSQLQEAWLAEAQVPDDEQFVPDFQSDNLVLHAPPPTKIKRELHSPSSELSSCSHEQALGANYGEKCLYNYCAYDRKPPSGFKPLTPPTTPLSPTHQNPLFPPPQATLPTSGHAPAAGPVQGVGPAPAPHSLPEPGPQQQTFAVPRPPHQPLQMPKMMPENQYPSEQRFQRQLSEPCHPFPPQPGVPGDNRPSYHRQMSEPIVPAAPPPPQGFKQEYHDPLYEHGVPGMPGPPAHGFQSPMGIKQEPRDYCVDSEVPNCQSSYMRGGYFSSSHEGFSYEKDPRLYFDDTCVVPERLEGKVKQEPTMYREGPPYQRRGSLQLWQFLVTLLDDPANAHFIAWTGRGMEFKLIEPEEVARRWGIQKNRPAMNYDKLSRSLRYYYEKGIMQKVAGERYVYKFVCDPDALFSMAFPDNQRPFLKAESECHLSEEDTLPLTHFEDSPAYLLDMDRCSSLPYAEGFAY
# Procedure, shortened: as §1
# HSF1 = HSF1 (Homo sapiens, UniProt Q00613 1-529); settings: protein: recombinant; tags: N-terminal GST; chain copies: 3; dsDNA, one strand shown
# HSF1, sequence (Q00613 whole entry): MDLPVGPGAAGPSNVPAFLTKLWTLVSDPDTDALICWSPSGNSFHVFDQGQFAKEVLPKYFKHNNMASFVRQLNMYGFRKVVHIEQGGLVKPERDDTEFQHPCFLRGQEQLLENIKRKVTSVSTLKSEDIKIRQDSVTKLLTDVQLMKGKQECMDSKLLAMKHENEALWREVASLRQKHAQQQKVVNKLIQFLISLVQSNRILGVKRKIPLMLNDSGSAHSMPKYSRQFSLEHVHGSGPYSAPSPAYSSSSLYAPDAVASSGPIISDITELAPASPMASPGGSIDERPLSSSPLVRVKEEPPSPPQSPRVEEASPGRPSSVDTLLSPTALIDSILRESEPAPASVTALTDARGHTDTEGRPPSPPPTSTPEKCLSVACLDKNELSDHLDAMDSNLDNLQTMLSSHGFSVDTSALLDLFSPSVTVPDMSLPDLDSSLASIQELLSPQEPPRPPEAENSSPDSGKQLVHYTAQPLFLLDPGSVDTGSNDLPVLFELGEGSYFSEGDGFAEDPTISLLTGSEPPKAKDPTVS
# Procedure, shortened: as §1
# SPIC = molecular target: T2, SPIC (Homo sapiens, UniProt Q8N5J4 1-248); settings: protein: recombinant; tags: N-terminal GST; dsDNA, one strand shown
# T2 sequence: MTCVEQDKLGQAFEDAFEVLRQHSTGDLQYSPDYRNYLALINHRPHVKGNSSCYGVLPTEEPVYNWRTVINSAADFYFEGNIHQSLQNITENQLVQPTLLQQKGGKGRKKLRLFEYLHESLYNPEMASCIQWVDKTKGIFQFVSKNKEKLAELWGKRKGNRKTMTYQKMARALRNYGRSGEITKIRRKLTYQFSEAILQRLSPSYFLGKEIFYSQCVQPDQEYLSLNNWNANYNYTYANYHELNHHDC
# Procedure, shortened: as §1
# ELF4 = ELF4 (Homo sapiens, UniProt Q99607 1-663); settings: protein: recombinant; tags: N-terminal GST; dsDNA, one strand shown
# ELF4, sequence (Q99607 whole entry): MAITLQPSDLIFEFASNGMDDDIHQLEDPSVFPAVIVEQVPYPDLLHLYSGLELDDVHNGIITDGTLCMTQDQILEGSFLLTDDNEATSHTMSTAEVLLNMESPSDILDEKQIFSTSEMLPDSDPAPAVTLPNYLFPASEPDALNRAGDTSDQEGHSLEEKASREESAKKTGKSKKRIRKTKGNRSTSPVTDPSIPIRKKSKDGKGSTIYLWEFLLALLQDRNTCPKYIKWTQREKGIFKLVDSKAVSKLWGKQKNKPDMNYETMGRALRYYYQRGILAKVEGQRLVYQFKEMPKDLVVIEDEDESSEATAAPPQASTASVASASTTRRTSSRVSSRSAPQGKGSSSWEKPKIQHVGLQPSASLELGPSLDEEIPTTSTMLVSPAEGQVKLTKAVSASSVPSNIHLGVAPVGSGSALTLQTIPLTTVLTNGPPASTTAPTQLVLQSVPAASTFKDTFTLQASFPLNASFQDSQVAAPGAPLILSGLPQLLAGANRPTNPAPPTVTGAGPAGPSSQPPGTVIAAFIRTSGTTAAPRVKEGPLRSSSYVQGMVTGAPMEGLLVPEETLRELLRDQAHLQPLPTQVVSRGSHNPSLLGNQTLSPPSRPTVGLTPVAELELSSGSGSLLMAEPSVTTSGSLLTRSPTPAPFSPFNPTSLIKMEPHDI
# Procedure, shortened: as §1
# ELK4 = molecular target: T3, ELK4 (Homo sapiens, UniProt P28324-2 1-405); settings: protein: recombinant; tags: N-terminal GST; dsDNA, one strand shown
# T3 sequence: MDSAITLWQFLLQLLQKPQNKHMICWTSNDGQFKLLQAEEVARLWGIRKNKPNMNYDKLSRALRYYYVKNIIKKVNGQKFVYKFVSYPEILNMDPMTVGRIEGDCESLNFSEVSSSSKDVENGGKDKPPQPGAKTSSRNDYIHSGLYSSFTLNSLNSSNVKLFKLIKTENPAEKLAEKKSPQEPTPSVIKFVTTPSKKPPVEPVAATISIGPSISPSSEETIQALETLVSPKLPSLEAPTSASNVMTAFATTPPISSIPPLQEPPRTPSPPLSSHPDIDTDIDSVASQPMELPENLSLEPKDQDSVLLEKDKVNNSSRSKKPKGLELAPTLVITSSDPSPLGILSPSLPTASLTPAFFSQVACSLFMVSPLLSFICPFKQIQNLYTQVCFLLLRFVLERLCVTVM
# Procedure, shortened: as §1
# ETV2 = molecular target: T4, ETV2 (Homo sapiens, UniProt O00321 1-342); settings: protein: recombinant; tags: N-terminal GST; dsDNA, one strand shown
# T4 sequence: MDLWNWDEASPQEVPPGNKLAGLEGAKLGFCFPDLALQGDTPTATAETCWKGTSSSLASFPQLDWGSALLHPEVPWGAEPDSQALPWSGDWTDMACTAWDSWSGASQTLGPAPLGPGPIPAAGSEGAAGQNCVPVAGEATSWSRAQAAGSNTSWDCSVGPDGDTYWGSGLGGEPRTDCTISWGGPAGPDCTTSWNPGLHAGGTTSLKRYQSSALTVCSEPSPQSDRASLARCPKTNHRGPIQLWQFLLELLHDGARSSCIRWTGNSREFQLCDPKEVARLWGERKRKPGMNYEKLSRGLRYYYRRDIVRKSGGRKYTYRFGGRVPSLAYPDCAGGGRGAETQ
# Procedure, shortened: as §1
# ELF3 = molecular target: T5, ELF3 (Homo sapiens, UniProt P78545 1-371); settings: protein: recombinant; tags: N-terminal GST; dsDNA, one strand shown
# T5 sequence: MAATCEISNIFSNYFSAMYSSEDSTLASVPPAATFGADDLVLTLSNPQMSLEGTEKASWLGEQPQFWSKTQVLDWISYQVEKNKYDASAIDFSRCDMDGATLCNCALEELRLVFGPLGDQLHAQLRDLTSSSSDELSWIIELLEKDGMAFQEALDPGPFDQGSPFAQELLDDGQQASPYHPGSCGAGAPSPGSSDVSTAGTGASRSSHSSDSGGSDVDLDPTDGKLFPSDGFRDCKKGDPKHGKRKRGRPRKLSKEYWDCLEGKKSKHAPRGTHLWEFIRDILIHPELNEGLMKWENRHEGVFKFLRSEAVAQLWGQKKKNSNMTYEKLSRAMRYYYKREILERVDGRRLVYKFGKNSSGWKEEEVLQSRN
# Procedure, shortened: as §1
# CRX = CRX (Homo sapiens, UniProt O43186 1-299); settings: protein: recombinant; tags: N-terminal GST; dsDNA, one strand shown
# CRX, sequence (O43186 whole entry): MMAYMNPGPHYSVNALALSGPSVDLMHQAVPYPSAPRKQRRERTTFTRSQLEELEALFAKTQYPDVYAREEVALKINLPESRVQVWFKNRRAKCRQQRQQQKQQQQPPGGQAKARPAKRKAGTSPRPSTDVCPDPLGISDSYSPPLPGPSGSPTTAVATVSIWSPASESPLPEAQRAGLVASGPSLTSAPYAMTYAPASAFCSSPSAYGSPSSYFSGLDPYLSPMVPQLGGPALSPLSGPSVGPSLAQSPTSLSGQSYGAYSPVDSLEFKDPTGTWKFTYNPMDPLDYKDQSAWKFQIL
# Procedure, shortened: as §1
# ETV1 = ETV1 (Homo sapiens, UniProt P50549 1-477); settings: protein: recombinant; tags: N-terminal GST; dsDNA, one strand shown
# ETV1, sequence (P50549 whole entry): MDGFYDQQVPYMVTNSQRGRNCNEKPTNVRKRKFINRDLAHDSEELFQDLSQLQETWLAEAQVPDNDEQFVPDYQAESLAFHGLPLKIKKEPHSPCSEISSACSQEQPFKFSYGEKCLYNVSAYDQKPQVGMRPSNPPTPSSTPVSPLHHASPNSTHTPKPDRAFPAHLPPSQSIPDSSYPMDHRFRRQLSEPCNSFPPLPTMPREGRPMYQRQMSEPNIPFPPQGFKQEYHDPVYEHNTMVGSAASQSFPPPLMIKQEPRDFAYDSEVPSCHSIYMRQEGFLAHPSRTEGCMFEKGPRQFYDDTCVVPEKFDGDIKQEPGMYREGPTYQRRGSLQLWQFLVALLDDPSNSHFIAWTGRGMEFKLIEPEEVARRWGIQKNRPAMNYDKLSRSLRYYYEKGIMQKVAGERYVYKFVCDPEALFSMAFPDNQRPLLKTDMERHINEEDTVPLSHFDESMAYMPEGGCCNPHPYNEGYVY
# Procedure, shortened: as §1
# ERF = molecular target: T6, ERF (Homo sapiens, UniProt P50548 1-548); settings: protein: recombinant; tags: N-terminal GST; dsDNA, one strand shown
# T6 sequence: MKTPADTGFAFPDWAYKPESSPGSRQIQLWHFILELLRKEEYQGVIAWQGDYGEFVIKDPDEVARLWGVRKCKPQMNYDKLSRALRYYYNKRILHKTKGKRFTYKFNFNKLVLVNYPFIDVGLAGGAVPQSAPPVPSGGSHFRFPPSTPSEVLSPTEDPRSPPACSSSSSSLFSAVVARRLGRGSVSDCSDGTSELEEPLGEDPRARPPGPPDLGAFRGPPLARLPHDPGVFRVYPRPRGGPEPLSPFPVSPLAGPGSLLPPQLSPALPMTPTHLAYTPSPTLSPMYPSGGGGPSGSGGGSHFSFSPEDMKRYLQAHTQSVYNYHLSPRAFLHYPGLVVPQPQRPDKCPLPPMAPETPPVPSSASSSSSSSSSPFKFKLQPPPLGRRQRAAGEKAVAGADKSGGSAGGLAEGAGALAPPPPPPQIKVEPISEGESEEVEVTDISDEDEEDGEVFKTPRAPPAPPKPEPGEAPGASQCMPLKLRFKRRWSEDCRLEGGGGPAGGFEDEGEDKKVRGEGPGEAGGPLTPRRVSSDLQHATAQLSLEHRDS
# Procedure, shortened: as §1
# ETV3L = molecular target: T7, ETV3L (Homo sapiens, UniProt Q6ZN32 1-361); settings: protein: recombinant; tags: N-terminal GST; dsDNA, one strand shown
# T7 sequence: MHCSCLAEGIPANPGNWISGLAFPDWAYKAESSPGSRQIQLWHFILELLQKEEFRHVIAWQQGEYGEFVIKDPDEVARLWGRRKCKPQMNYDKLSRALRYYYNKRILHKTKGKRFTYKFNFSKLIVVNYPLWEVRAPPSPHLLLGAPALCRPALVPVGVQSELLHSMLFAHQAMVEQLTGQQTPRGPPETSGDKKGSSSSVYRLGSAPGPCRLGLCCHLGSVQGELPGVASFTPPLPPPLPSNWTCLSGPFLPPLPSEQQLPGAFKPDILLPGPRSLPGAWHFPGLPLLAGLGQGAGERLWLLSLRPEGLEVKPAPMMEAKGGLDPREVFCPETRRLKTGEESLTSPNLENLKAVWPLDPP
# Procedure, shortened: as §1
# ETS2 = molecular target: T8, ETS2 (Homo sapiens, UniProt P15036 1-469); settings: protein: recombinant; tags: N-terminal GST; dsDNA, one strand shown
# T8 sequence: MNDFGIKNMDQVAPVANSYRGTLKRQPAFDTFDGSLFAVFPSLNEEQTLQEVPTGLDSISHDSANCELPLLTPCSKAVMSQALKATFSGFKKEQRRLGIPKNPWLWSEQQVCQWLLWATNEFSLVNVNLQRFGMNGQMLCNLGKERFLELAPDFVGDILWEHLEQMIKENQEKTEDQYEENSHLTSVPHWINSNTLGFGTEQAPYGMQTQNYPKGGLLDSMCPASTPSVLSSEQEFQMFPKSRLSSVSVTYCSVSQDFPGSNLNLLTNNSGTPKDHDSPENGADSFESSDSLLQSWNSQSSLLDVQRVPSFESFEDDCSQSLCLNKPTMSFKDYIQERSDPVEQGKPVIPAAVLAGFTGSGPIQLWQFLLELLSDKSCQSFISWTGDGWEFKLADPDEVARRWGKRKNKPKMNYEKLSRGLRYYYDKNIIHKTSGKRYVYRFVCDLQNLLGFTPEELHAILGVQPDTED
# Procedure, shortened: as §1
# SPDEF = molecular target: T9, SPDEF (Homo sapiens, UniProt O95238 1-335); settings: protein: recombinant; tags: N-terminal GST; dsDNA, one strand shown
# T9 sequence: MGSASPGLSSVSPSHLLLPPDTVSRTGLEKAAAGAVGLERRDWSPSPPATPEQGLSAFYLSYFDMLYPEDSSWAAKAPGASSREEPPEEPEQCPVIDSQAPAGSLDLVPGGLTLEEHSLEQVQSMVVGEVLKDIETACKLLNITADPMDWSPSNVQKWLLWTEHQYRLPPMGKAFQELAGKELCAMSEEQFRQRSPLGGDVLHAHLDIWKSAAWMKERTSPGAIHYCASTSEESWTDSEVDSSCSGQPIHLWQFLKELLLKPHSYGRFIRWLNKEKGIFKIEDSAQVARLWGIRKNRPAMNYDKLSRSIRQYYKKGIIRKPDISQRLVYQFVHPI
# Procedure, shortened: as §1
# ETV7 = molecular target: T10, ETV7 (Homo sapiens, UniProt Q9Y603 1-341); settings: protein: recombinant; tags: N-terminal GST; dsDNA, one strand shown
# T10 sequence: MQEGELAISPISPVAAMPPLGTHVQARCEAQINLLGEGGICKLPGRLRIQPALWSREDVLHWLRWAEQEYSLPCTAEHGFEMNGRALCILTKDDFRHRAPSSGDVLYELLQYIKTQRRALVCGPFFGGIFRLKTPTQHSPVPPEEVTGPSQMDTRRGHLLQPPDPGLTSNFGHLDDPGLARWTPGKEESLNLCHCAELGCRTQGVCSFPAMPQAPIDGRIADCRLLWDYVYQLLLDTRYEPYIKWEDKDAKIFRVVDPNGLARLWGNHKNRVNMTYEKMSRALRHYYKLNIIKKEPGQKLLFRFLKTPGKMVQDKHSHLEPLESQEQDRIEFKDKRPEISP
# Procedure, shortened: as §1
# ELF5 = molecular target: T11, ELF5 (Homo sapiens, UniProt Q9UKW6-2 1-255); settings: protein: recombinant; tags: N-terminal GST; dsDNA, one strand shown
# T11 sequence: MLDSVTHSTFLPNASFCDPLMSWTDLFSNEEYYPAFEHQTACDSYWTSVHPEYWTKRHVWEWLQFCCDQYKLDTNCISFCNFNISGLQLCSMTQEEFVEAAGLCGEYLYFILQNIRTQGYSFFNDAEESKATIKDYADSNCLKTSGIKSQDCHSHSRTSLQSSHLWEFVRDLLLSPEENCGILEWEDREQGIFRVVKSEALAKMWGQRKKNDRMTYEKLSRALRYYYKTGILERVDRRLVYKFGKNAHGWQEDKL
# Procedure, shortened: as §1
# ETV3 = molecular target: T12, ETV3 (Homo sapiens, UniProt P41162-2 1-143); settings: protein: recombinant; tags: N-terminal GST; dsDNA, one strand shown
# T12 sequence: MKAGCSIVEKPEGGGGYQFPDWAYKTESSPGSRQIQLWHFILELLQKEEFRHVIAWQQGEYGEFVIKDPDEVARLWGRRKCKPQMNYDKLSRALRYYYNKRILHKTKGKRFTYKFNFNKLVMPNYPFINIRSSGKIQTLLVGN
# Procedure, shortened: as §1
# ETV6 = ETV6 (Homo sapiens, UniProt P41212 1-452); settings: protein: recombinant; tags: N-terminal GST; dsDNA, one strand shown
# ETV6, sequence (P41212 whole entry): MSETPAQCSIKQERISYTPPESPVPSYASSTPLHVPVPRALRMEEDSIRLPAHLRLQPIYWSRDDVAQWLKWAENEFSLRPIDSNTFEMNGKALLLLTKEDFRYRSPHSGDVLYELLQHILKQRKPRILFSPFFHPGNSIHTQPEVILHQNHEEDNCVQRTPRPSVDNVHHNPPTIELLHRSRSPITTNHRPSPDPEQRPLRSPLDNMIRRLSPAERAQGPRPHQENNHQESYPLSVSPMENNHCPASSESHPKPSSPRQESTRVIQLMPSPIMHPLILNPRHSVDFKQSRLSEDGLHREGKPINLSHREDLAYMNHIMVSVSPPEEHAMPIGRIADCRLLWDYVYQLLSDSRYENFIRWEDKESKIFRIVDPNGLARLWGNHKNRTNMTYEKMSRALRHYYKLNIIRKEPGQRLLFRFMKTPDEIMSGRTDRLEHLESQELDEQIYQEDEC
# Procedure, shortened: as §1
sequence,measurement,setting,value
AAATAT,binding signal,FEV,"1.28 fold enrichment (6-mer frequency, TF over GST control)"
same,binding signal,ETV5,"1.36 fold enrichment (6-mer frequency, TF over GST control)"
same,binding signal,HSF1,"1.29 fold enrichment (6-mer frequency, TF over GST control)"
same,binding signal,SPIC,"1.43 fold enrichment (6-mer frequency, TF over GST control)"
same,binding signal,ELF4,"1.34 fold enrichment (6-mer frequency, TF over GST control)"
same,binding signal,ELK4,"1.24 fold enrichment (6-mer frequency, TF over GST control)"
same,binding signal,ETV2,"1.49 fold enrichment (6-mer frequency, TF over GST control)"
same,binding signal,ELF3,"1.54 fold enrichment (6-mer frequency, TF over GST control)"
same,binding signal,CRX,"1.39 fold enrichment (6-mer frequency, TF over GST control)"
same,binding signal,ETV1,"1.39 fold enrichment (6-mer frequency, TF over GST control)"
same,binding signal,ERF,"1.25 fold enrichment (6-mer frequency, TF over GST control)"
same,binding signal,ETV3L,"1.32 fold enrichment (6-mer frequency, TF over GST control)"
same,binding signal,ETS2,"1.37 fold enrichment (6-mer frequency, TF over GST control)"
same,binding signal,SPDEF,"1.35 fold enrichment (6-mer frequency, TF over GST control)"
same,binding signal,ETV7,"1.4 fold enrichment (6-mer frequency, TF over GST control)"
same,binding signal,ELF5,"1.41 fold enrichment (6-mer frequency, TF over GST control)"
same,binding signal,ETV3,"1.29 fold enrichment (6-mer frequency, TF over GST control)"
same,binding signal,ETV6,"1.43 fold enrichment (6-mer frequency, TF over GST control)"
